PubChem BioAssay (NCATS)
Several values for one entry are separate records, joined by “and”; a condition that tells them apart may be missing. Identical values can stand only once. Results filed as inconclusive are left out. A call without a number means that no potency is given here. Activity calls are given as the source filed them. Unless noted, calls come from the whole dose curve; as a rule, active = well fitted curve in the direction sought with a large enough effect; inconclusive = small, poorly fitted or top-dose-only effect, or another doubt; inactive = no such curve, though single readings can be large; an effect the other way counts as inactive or inconclusive.

Assays:
[1] = target: Calcium and integrin-binding protein 1 (Homo sapiens) (UniProt Q99828); experiment: Primary qHTS for Identification of Calcium Integrin Binding Protein 1 (CIB1) Competitor (AID 1508620);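 note: GST tagged CIB1 binding a fluorescein labelled alphaIIb integrin peptide tracer; top concentration of the series differs between compounds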
Chain of Calcium and integrin-binding protein 1 (Homo sapiens) (Q99828 whole entry, looked up): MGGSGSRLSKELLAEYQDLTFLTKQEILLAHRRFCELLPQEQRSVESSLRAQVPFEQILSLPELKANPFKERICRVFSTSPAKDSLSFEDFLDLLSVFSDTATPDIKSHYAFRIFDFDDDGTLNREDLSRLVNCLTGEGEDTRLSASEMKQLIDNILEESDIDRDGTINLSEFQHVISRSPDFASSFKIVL
In short: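 Fluorescence polarization competition: CIB1-GST (1 uM final) preincubated with compound 15 min at room temperature, then FITC-labeled alphaIIb peptide (100 nM final) added for another 15 min. Polarization read at Ex 480/Em 540.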

[2] = Primary qHTS for small molecule stabilizers of the endoplasmic reticulum resident proteome: Secreted ER Calcium Modulated Protein (SERCaMP) assay (AID 1508630); note: potency is the fitted concentration of half-maximal effect
In short: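 The SH-SY5Y reporter protocol was run at 3 concentrations up to 38.3 uM (primary) or 11 concentrations (follow-up): 16 h compound, 100 nM thapsigargin for 4 h, then extracellular luciferase luminescence.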

[3] = target: Cytochrome P450 2D6 (Homo sapiens) (UniProt P10635); experiment: Cytochrome P450 family 2 subfamily D member 6 (CYP2D6) small molecule antagonists: luciferase biochemical (cell-free) qHTS assay (AID 1645840; active = well fitted curve in the direction sought with a large enough effect in the repeat runs; an effect the other way counts as inactive or inconclusive; note: nearly all actives have a fitted effect of over 55% in size; note: potency is the fitted concentration of half-maximal effect)
Chain of Cytochrome P450 2D6 (Homo sapiens) (P10635 whole entry, looked up): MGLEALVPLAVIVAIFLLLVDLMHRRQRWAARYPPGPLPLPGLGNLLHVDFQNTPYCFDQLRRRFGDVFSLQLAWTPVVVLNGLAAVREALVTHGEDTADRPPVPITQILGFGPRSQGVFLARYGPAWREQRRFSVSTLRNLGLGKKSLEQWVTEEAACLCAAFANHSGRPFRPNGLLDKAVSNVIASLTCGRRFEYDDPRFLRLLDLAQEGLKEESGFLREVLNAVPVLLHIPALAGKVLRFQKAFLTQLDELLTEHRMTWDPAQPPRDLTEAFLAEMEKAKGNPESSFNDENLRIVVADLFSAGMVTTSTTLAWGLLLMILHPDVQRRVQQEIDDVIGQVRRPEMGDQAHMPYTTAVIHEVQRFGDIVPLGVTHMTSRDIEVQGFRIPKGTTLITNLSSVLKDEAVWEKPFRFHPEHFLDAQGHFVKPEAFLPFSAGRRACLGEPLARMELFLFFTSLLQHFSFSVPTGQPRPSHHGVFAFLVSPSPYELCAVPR
In short: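 P450-Glo CYP2D6 system: proluciferin substrate converted by enzyme to luciferin, read by luminescence proportional to activity. Enzyme-substrate mix with compound 10 min at room temperature, then NADPH regeneration 1 h before detection reagent.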

[4] = target: Cytochrome P450 2C9 (Homo sapiens) (UniProt P11712); experiment: Cytochrome P450 family 2 subfamily C member 9 (CYP2C9) small molecule antagonists: luciferase biochemical (cell-free) qHTS assay (AID 1645842; active = well fitted curve in the direction sought with a large enough effect in the repeat runs; an effect the other way counts as inactive or inconclusive; note: nearly all actives have a fitted effect of over 55% in size; note: potency is the fitted concentration of half-maximal effect)
Chain of Cytochrome P450 2C9 (Homo sapiens) (P11712 whole entry, looked up): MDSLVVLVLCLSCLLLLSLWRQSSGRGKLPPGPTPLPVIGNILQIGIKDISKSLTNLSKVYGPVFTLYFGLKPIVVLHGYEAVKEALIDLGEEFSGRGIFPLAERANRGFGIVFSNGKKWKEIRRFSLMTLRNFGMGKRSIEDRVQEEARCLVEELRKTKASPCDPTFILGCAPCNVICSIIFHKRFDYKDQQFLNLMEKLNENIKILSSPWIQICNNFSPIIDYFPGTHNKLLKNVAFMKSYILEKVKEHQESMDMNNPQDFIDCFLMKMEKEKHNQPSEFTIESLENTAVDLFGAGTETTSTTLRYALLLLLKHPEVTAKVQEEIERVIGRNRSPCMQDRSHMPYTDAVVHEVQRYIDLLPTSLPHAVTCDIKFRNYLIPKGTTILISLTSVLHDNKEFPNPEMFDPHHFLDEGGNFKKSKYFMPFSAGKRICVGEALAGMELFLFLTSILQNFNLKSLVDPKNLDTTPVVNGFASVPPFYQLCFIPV
In short: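 P450-Glo CYP2C9 system: proluciferin substrate with enzyme in mix containing 0.4% BSA, 10 min at room temperature, then NADPH regeneration solution added and incubated 1 h at 37C. Detection reagent stopped reaction; luminescence read after 20 min as RLU.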

[5] = Primary qHTS for inhibitors of nuclear receptor binding SET domain protein 2 (NSD2) in an isogenic RCH-ACV NSD2 p.E1099K mutant (9B) (AID 1645876); note: nearly all actives have a fitted effect of over 70% in size; note: potency is the fitted concentration of half-maximal effect
[6] = Primary qHTS for inhibitors of nuclear receptor binding SET domain protein 2 (NSD2) in an RCH-ACV wild type WT cells (2C) (AID 1645877); note: nearly all actives have a fitted effect of over 70% in size; note: potency is the fitted concentration of half-maximal effect

Row | Compound | outcome [1] | Potency [2] | Potency [3] | Potency [4] | Potency [5] | Potency [6]
1 | CCCn1c(=O)c2[nH]c(-c3cnn(Cc4cccc(C(F)(F)F)c4)c3)nc2n(CC)c1=O | inactive | inactive | inactive | inactive | inactive | inactive
2 | Cc1ccc(C(=O)Nc2cccc(C(F)(F)F)c2)cc1-c1ccc2nc(NCCN3CCOCC3)ncc2c1 | inactive | inactive | 12 µM (active) | 1.69 µM (active) | 1.45 µM (active) and 2.63 µM (active) | 1.83 µM (active) and 4.17 µM (active)
3 | CC(C)CC(=O)Nc1n[nH]c2c1CN(C(=O)C1CCN(C)CC1)C2(C)C | inactive | inactive | inactive | inactive | 129 nM (active) and 662 nM (active) | 580 nM (active) and 590 nM (active)
4 | C=CC(=O)Nc1cccc(Oc2nc(Nc3ccc(N4CCN(C)CC4)cc3OC)ncc2Cl)c1 | inactive | inactive | 23.9 µM (active) | 13.5 µM (active) | 5.15 µM (active) and 8.33 µM (active) | 5.15 µM (active) and 8.33 µM (active)
5 | O=C(Nc1nc2cccc(-c3ccc(CN4CCS(=O)(=O)CC4)cc3)n2n1)C1CC1 | inactive | inactive | inactive | inactive | 14.5 µM (active) and 14.8 µM (active) | 18.3 µM (active) and 9.34 µM (active)
6 | CNC(=O)c1cc(Oc2ccc(NC(=O)Nc3cc(C(C)(C)C)nn3-c3ccc4ncccc4c3)c(F)c2)ccn1 | inactive | inactive | inactive | 6.74 µM (active) | 3.65 µM (active) and 4.17 µM (active) | 7.28 µM (active) and 5.25 µM (active)
7 | CN(C)Cc1c(C(=O)NCCOc2ccc(C(=O)NO)cc2)oc2ccccc12 | inactive | inactive | 1.69 µM (active) | inactive | 515 nM (active) and 332 nM (active) | 515 nM (active) and 296 nM (active)
8 | COc1ccc(C(=O)CC2(O)C(=O)Nc3c(Cl)ccc(Cl)c32)cc1 (configuration not stated) | inactive | inactive | inactive | 16.9 µM (active) and 15.1 µM (active) | 2.58 µM (active) | 1.83 µM (active)
9 | Cc1cnc(-c2cnc(NCCNc3ccc(C#N)cn3)nc2-c2ccc(Cl)cc2Cl)[nH]1 | inactive | inactive | 1.51 µM (active) | 1.51 µM (active) | 4.59 µM (active) and 3.72 µM (active) | 3.25 µM (active) and 3.72 µM (active)
10 | COc1ccc(F)c(F)c1C(=O)c1cnc(NC2CCN(S(C)(=O)=O)CC2)nc1N | inactive | inactive | inactive | 10.7 µM (active) and 19 µM (active) | 325 nM (active) and 662 nM (active) | 325 nM (active) and 525 nM (active)
11 | CNC(=O)c1nn(C)c2c1C(C)(C)Cc1cnc(Nc3ccc(N4CCN(C)CC4)cc3)nc1-2 | inactive | inactive | inactive | 21.3 µM (active) | 515 nM (active) and 662 nM (active) | 409 nM (active) and 417 nM (active)
12 | Cc1ccc2nc(NC(=O)CSc3nc4c(c(=O)n3-c3ccccc3)SCC4)sc2c1 | inactive | inactive | inactive | inactive | inactive | inactive
13 | Nc1ccn([C@@H]2CS[C@H](CO)O2)c(=O)n1 | inactive | inactive | inactive | inactive | inactive | inactive
14 | Cc1[nH]nc2ccc(-c3cncc(OC[C@@H](N)Cc4ccccc4)c3)cc12 | inactive | inactive | 0.674 µM (active) | 9.52 µM (active) | 325 nM (active) and 263 nM (active) | 326 nM (active) and 186 nM (active)
15 | COc1cc(Nc2ncc(F)c(Nc3ccc4c(n3)N(COP(=O)(O)O)C(=O)C(C)(C)O4)n2)cc(OC)c1OC | inactive | inactive | inactive | 10.7 µM (active) | 1.29 µM (active) and 5.17 µM (active) and 1.48 µM (active) | 1.15 µM (active) and 5.17 µM (active) and 1.66 µM (active)
16 | COc1cccc2c(NCc3ccccc3)nc(-n3c(N)nc4ccccc43)nc12 | inactive | inactive | 1.9 µM (active) | 6.74 µM (active) | 8.33 µM (active) | 8.33 µM (active)
17 | CC(=O)c1c(C)c2cnc(Nc3ccc(N4CCNCC4)cn3)nc2n(C2CCCC2)c1=O | inactive | 5.95 µM (active) | inactive | inactive | 1.48 µM (active) | 1.32 µM (active)
